PGC1a acetyl inh – lowers PGC1a acetylation signal in U2OS cells; AlphaScreen anti-acetyl-lysine; with virally co-expressed GCN5 acetyltransferase; inhibition, % at 15.6 µM; 350,000 tested, 0.17% active; AID 651687;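 active = every replicate shows inhibition of at least 40%; inconclusive = mean inhibition at least 40% but some replicate below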;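 note: 0% = neutral control wells and 100% = positive control wells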
ERAP1 inh – ERAP1 (human) enzyme inhibition | Q9NZ08 | recombinant ERAP1, Leu-AMC fluorescence, 60 min | inhibition, % at 10.7 µM | 340,000 tested, 0.15% active | AID 652197;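 active = mean replicate inhibition of at least 30%, or all replicates individually reaching that 30% level; inactive = mean below 30% and not every replicate reaching it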;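 note: 0% = neutral control wells and 100% = L-leucinethiol positive control wells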
INS-1E GSIS act – GLuc luminescence reporter in INS-1E cells, primary screen for activators of glucose-dependent secretion of insulin; activation, % at 16.6 µM; 370,000 tested, 0.61% active; INS-1E GLuc reporter insulin secretion, 2-3 h;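 active = lowest replicate activation of at least 40%, so every replicate reaches that level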;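 note: 0% = median of neutral control wells and 100% = median of IBMX positive control wells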
Ecoli rRNA inh – inhibitors of bacterial rRNA selective over humanized ribosomes; GFP signal change (wild-type ribosome), % (concentration not given with the values); E. coli WT GFP vs humanized-ribosome RFP mutants, fluorescence, 24 h; active compounds read low; DMSO median 0, no signal -100; 350,000 tested, 1.6% active;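 active = significant combined selectivity score with lowered wild-type GFP, culture density cut under 30%, mutant RFP and density less affected; inactive = any of these conditions unmet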
DENV2 CPE – inhibitors of DENV2 cytopathic effect; DENV2-infected cells, cytopathic effect rescue, plate reader; CPE inhibition, % at 9.99 µM; 350,000 tested, 1.7% active; in the data active = CPE inhibition above about 20%, passing the limit was not always enough; inconclusive = no clear call, values can overlap the other calls; tested in BHK-21 cells;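 note: 0% = median of neutral control wells and 100% = median of positive control wells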
CaV13 ICDI inh – Disruptors of the CACNA1D IQ motif to Ca2+-dependent inactivation inhibitor domain association, primary screening, Förster resonance energy transfer in intact living …; HEK cells, CFP/YFP FRET ICDI-IQ, plate reader, 10 min; percent FRET-ratio fall versus neutral wells; inhibition, % at 12.3 µM; 340,000 tested, 0.098% active;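 active = mean replicate inhibition of at least 30% and at least 1% of replicates passing that level; inconclusive = only one of the two criteria is met; inactive = neither criterion is met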;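 note: 0% = median of the neutral control wells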
C2C12 COX5a inh – reduces COX5a expression driven by PGC-1a in C2C12 myotubes. shares compounds with PGC1a acetyl inh. C2C12 myotubes PGC-1a adenovirus, COX5a qPCR. maximal activity, %. 45 tested, under 10 active. AID 743461;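 active = fitted dose curve reaching 40% activity at or below the highest valid dose tested; inconclusive = flat fit between 30% and 70%, or an unusable fit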
AID743468 – change in PGC-1a target gene PDK4 expression, dose response, C2C12 myotubes, RT-qPCR, cherry-pick. shares compounds with PGC1a acetyl inh. PGC-1a adenovirus, PDK4 mRNA qPCR. PDK4 expression increase, % at 19.5 µM. 45 tested, under 10 active. AID 743468;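 active = fitted curve reaching a 40% PDK4 expression rise at or below the top valid tested dose; inconclusive = no clear call, values can overlap the other calls; inactive = the rest, including shifts the wrong way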
AID977621 – wild-type E. coli growth inhibition versus H69 humanized strain – H69 mutant RFP, wild-type GFP, cherry-pick, dose response. AID 977621. activity change, negative = inhibition at 50 µM. fluorescence, 24 h. shares compounds with Ecoli rRNA inh. 1,900 tested, under 10 active;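 active = Wild-type ribosome reporter drop at least double the humanized mutant ribosome reporter drop, growth loss under a set limit; inconclusive = no clear call, values can overlap the other calls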;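 note: wild-type GFP and H69 mutant RFP strains grown together 50/50 in each well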
AID977628 – growth of wild-type and h24-humanized E. coli strains – h24 mutant RFP vs wild-type GFP, cherry-pick, dose response; shares compounds with Ecoli rRNA inh; E. coli WT GFP strain growth, fluorescence, 24 h; activity change, negative = inhibition at 50 µM; 1,900 tested, under 10 active;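 active = compound lowering the normal-ribosome reporter at least twice as much as the humanized-ribosome reporter, growth loss under a set limit; inconclusive = no clear call, values can overlap the other calls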;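 note: wild-type GFP and h24 humanized RFP strains co-cultured 1 to 1 per well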
* = called active by the depositor; ? = inconclusive; . = not tested or not shown. The list is not random: actives were taken first. Their share in the collection is about 3.2%.

SMILES	PGC1a acetyl inh	ERAP1 inh	INS-1E GSIS act	Ecoli rRNA inh	DENV2 CPE	CaV13 ICDI inh	others
Cc1ccc(NP(=O)(Oc2ccccc2F)Oc2ccccc2F)cc1	5	.	-29	.	.	-8
C[C@@H]1CN([C@@H](C)CO)C(=O)c2c(c3ccccc3n2C)-c2ccccc2CO[C@@H]1CN(C)C(=O)Oc1ccccc1	-53	-2	-9	0	-4	.
c1ccc(Nc2ccc3ccccc3c2)cc1	-9	-1	9	-24*	?	.	AID977621=1.9;AID977628=-2.2
CCCCn1c(O)c(C=NCCCn2ccnc2)c(=O)[nH]c1=O	-2	.	.	.	.	-6
CCC(=O)N1N=C(c2c(O)n(CCc3ccccc3)c(=O)[nH]c2=O)CC1c1ccc(OC)c(OC)c1 (stereo not given)	8	0	10	-28*	8	-5
COC(=O)C1=C(c2c(C)noc2C)C[C@@H]2CC[C@H]1N2C(=O)NC1CC1	-1	0	2	6	-16	-5
CC(=O)N1C[C@@H]2N[C@H](C1)C2c1ccc(Br)cc1 (stereo not given in full)	.	.	-12	1	.	.
Cc1nc2ccc(Br)cc2c(=O)n1-c1ccc([N+](=O)[O-])c(C(F)(F)F)c1	3	-2	-49	-19*	2	-16	AID977621=-10;AID977628=-7.7
Clc1cc(Cl)c(-c2cc(Cl)c(Cl)cc2Cl)cc1Cl	-6	3	7	8	23*	.
Cc1c(C(c2ccc(O)cc2)c2c(O)c3ccccc3oc2=O)c(=O)n(-c2ccccc2)n1C (stereo not given)	.	-3	-2	-14*	-4	-18
CCC(=NC(C)c1ccccc1)c1c(O)[nH]c(=O)[nH]c1=O (stereo not given)	.	1	66*	-2	-3	-4
O=C(Nc1cccc(Cl)c1)OC1CN2CCC1CC2 (stereo not given)	-2	0	.	-39*	-4	2
CCC(=NCCC(c1ccccc1)c1ccccc1)c1c(O)[nH]c(=O)[nH]c1=O	.	.	75	.	.	-4
CC(=O)N1C[C@@H]2C(c3ccccc3)[C@H](C1)N2CC1CC1 (stereo not given in full)	.	.	14	1	.	.
COc1ccc(C2CN(C)CC2C(=O)c2ccc(C)cc2)cc1Cl (stereo not given)	.	-3	-44	-28*	3	-6	AID977621=?;AID977628=?
COc1ccc(OC)c(C(c2c(O)c3ccccc3oc2=O)c2c(C)n(C)n(-c3ccccc3)c2=O)c1 (stereo not given)	6	1	.	-3	0	-3
Nc1c2c(nc3sc4c(c13)CCCCC4)CCCC2	-8	0	15	-23*	0	.
COC(=O)C[C@H]1CC[C@@H]2NC[C@H](O)COC[C@H]2O1	-8	.	-5	1	3	.
O=c1[nH]c2ccccc2n1C1CCN(C(c2cc3ccccc3o2)c2nnnn2Cc2ccccc2)CC1 (stereo not given)	49*	-7	-9	10	13	-5	C2C12 COX5a inh=55;AID743468=-7
O=c1c2ccccc2nc(/C=C/c2ccc(O)cc2)n1-c1ccccc1O	1	3	-20	-27*	0	-3
